Mito fusion yeast: inhibitors of mitochondrial division or activators of mitochondrial fusion; Potency, µM (doses to about 46.1 µM), for the others: at the top dose growth rescue (activation), hits mostly activators; S. cerevisiae fusion-defective mutant growth rescue, CellTiterGlo 48 h; hit rate 0.23% among 320,000; AID 485298; further: % of control where 0% means no effect; nearly all actives have a fitted effect of over 45% in size
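S. cerevisiae fusion-defective temperature-sensitive mutants (e.g. fzo1-1, mgm1-5) grown 48 h at 37C in YPEG (ethanol/glycerol non-fermentable) medium with 23 nl compound per well; growth rescue read as CellTiterGlo luminescence.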
RORg inh: ROR gamma (mouse) transcription inhibition. P51450. Drosophila S2 Gal4-RORgamma UAS-luciferase reporter, 20 h. Potency, µM (doses to about 53.6 µM), without a hit: top-dose activity change, negative = inhibition, hits mostly inhibitors. hit rate 5.4% among 310,000; further: on the % scale 0 is the no-effect control and ±100 the full control effect; nearly all actives have a fitted effect of over 60% in size
Target sequence (P51450 whole entry, looked up, the tested form may be a part): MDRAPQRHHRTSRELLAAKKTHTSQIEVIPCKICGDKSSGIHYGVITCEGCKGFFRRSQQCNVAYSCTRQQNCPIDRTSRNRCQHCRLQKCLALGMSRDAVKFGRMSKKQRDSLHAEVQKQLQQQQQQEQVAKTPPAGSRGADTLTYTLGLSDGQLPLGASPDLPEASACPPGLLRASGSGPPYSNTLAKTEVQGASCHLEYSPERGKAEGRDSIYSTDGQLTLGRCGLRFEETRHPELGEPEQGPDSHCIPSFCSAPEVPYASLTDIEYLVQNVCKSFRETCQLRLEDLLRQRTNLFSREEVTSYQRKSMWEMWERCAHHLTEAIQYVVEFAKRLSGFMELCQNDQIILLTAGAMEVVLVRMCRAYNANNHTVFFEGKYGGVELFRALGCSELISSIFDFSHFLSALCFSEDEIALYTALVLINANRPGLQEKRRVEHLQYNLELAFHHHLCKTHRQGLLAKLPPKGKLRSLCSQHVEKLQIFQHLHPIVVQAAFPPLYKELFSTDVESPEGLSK
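In this cell-based reporter format, copper sulfate (700 uM final) drives Gal4–ROR gamma fusion expression from a metallothionein promoter in Drosophila Schneider cells; compounds preincubated 1 hr, reporter read after 20 hr at ambient temperature.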
Gal4-VP16 FLuc: counter-screen for ROR gamma inhibitors: Gal4-VP16 reporter; Drosophila S2 Gal4-VP16 UAS-luciferase, luminescence, 20 h; Potency, µM (top dose mostly 53.6 µM), without a hit: top-dose activity, negative = inhibition, most hits filed as inhibitors; AID 2546; hit rate 3.5% among 310,000;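 further: Gal4-VP16 expression switched on by copper sulfate through the metallothionein promoter; on the % scale 0 is the no-effect control and ±100 the full control effect; nearly all actives have a fitted effect of over 50% in size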
BCR signal inh: inhibitors of chronic active B-cell receptor signaling | ABC-DLBCL IkBa-CBG/CBR reporter, luminescence ratio, 4 h | hit rate 0.05% among 340,000 | Potency, µM (series often up to 46.1 µM), for inactives: at the highest dose activity change, negative = inhibition, usual class: inhibitors; active means well fitted inhibition curve with a large enough effect in the signal ratio, with a control signal flat, not every such curve was filed as active; inconclusive means small, poorly fitted or top-dose-only effect, or effect the other way, or a change in a side signal; the % refers to the signal ratio;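 further: plate controls were basal doxycycline-induced cells for no effect and cells given 10 µM MG132 for full effect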
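TMD8 ABC-DLBCL cells carrying doxycycline-inducible green luciferase fused to IkappaBalpha plus unfused red luciferase were exposed to compounds (up to 46 uM) for 4 hrs at 37C. Activity came from the overlap-corrected green/red luminescence ratio.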
uPA generation: inhibitors of cell surface uPA generation; hit rate 0.31% among 330,000; AID 540303; cell surface uPA generation assay, qHTS; Potency, µM (series often up to 38.3 µM), without a hit: at the top dose activity change, negative = inhibition, actives largely listed as inhibitors; active means well fitted inhibition curve with a large enough effect; inconclusive means small, poorly fitted or top-dose-only effect; inactive means no such curve, though single readings can be large or run the other way; tested in mouse RAW 264.7 cells; further: on the % scale 0 is the no-effect control and ±100 the full control effect; nearly all actives have a fitted effect of over 55% in size
a7 integrin act: activators of alpha7 integrin expression for muscular dystrophy | AID 624291 | hit rate 0.064% among 350,000 | alpha7betagal myoblasts, beta-gal FDG fluorescence, 48 h | Potency, µM (top dose mostly 38.3 µM), inactives show at the top dose activation, actives largely listed as activators;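 further: 100% = response of the positive control SU9516; nearly all actives have a fitted effect of over 60% in size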
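Alpha7betagal+/- myoblasts (passage 13) were plated 16-24 hr, then exposed to compounds (1:260 dilution of DMSO stock) for 48 hours at 37C. After MPER lysis, β-galactosidase reporter activity was read as FDG fluorescence (ex 480/em 540) after 30 minutes.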
The depositor's hits bear a star; [ ] = another dose, or the depositor's remark. In the library only some 5.5% were active in any assay of this set; here they are far more common. Unless noted, the call rests on the fitted dose curve; in most records, active means well fitted curve in the direction sought with a large enough effect; inconclusive means small, poorly fitted or top-dose-only effect, or another doubt; inactive means no such curve, though single readings can be large; an effect the other way counts as inactive or inconclusive. Potency means the concentration at half of the fitted maximal effect.

Screening CCNC(=S)NNC(=O)CCc1nc2cc(Cl)ccc2n(Cc2ccccc2)c1=O returned Mito fusion yeast 21%, RORg inh 6.3µM*, Gal4-VP16 FLuc -10%, BCR signal inh -1%, uPA generation 3% and a7 integrin act -48%.
Screening C(=C\c1ccccc1)/CNn1cnnc1 returned Mito fusion yeast 2%, RORg inh 12%, Gal4-VP16 FLuc -16%, BCR signal inh 1%, uPA generation -2% and a7 integrin act 10%.
COc1cc2c(cc1NC(=O)COC(=O)CNC(=O)c1ccccc1)oc1ccccc12 was read as Mito fusion yeast 12%, RORg inh 11µM*, Gal4-VP16 FLuc 6.3µM*, BCR signal inh inconclusive, uPA generation 4% and a7 integrin act -5%.
`N#CCCN(Cc1ccccc1)C(=S)NC(=O)c1ccccc1` gave Mito fusion yeast 4%, RORg inh 0.35µM*, Gal4-VP16 FLuc 0.71µM*, BCR signal inh 2% and a7 integrin act -5%[7.66 µM].
`C=CCCCCCCCCC(=O)O` gave RORg inh 1% and Gal4-VP16 FLuc 7%.
COc1cc([N+](=O)[O-])ccc1NC(=O)Cc1ccccc1 was read as Mito fusion yeast 2%, RORg inh 15%, Gal4-VP16 FLuc -2%, BCR signal inh 2%, uPA generation 7% and a7 integrin act 5%.
`CN(C)S(=O)(=O)c1ccc(NC(=S)NC(=O)c2cccs2)cc1` gave Mito fusion yeast -1%, RORg inh 8.9µM*, Gal4-VP16 FLuc -82%, BCR signal inh -7%, uPA generation 0% and a7 integrin act 14%.
Cc1cccc(NC(=S)NCc2ccc(F)cc2)c1C was read as Mito fusion yeast -4%, RORg inh 3.5µM*, Gal4-VP16 FLuc 5µM*, BCR signal inh 7%, uPA generation 2% and a7 integrin act -7%.
`COc1ccc(/C=N\NC(=O)c2ccccc2F)cc1COc1ccc(F)cc1F` gave Mito fusion yeast -3%, RORg inh 16µM*, Gal4-VP16 FLuc 20µM*, BCR signal inh inconclusive, uPA generation -19% and a7 integrin act -32%.
Screening O=C(COc1ccc(F)cc1)Nc1nc(-c2ccccn2)cs1 returned Mito fusion yeast 8%, BCR signal inh -1%, uPA generation 9% and a7 integrin act -2%.
For CN(C)S(=O)(=O)c1ccc(NC(=O)N2CCN(c3cccc(C(F)(F)F)c3)CC2)cc1 the results were Mito fusion yeast 5%, RORg inh inconclusive, Gal4-VP16 FLuc 10µM*, BCR signal inh inconclusive, uPA generation -13% and a7 integrin act -45%.
Screening S=C(NCCCCNC(=S)NCc1ccccc1)NCc1ccccc1 returned Mito fusion yeast -2%, RORg inh inconclusive, Gal4-VP16 FLuc -16%, BCR signal inh 3%, uPA generation -1% and a7 integrin act 19%.
COc1cnc(-c2ccccn2)nc1Sc1ccc(F)cc1 was read as Mito fusion yeast 7%, RORg inh -29%, Gal4-VP16 FLuc 3.5µM*, BCR signal inh -5%, uPA generation 0% and a7 integrin act 0%.
Screening N.N.O=C(O)C1(C(=O)O)CCC1.[Pt] returned RORg inh -1% and Gal4-VP16 FLuc 10%.
Screening Clc1ccc(CSc2nc3ccncc3[nH]2)cc1 returned Mito fusion yeast -5%, RORg inh inconclusive, Gal4-VP16 FLuc inconclusive, BCR signal inh inconclusive, uPA generation 0.45µM* and a7 integrin act -15%.
`CNC(=O)c1nnsc1S(=O)c1ccc(Cl)cc1` (centres undefined) gave Mito fusion yeast 4%, RORg inh 1.3µM*, Gal4-VP16 FLuc 5µM*, BCR signal inh inconclusive, uPA generation -15% and a7 integrin act 0%.
`Cc1cc(C(=O)NNC(=S)NCc2ccccc2)no1` gave Mito fusion yeast -7%, BCR signal inh 0%, uPA generation -6% and a7 integrin act inconclusive.

From PubChem
